# ELG1 repair inh – qHTS screen for small molecules that inhibit ELG1-dependent DNA repair in human embryonic kidney (HEK293T) cells expressing luciferase-tagged ELG1; HEK293T ELG1-luciferase reporter, luminescence, 16 h; DNA damage induced by 5-fluorouridine; Potency, µM (series often up to 46.1 µM), for the others: at the highest dose activity change, negative = inhibition, usual class: inhibitors; 330,000 compounds, 2.3% hits; also: % is scaled to controls: 0 for no effect and ±100 for the full control effect; nearly all actives have a fitted effect of over 55% in size
#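 Luminescence from the luciferase reporter, measured 30 min after ONE-Glo reagent at room temperature, was the read-out. Beforehand, 2,000 cells per well were exposed for 16 hr at 37 °C to 5-fluorouridine together with compound or vehicle.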
# A549 tox – Nrf2 qHTS screen for inhibitors: counterscreen for cytotoxicity. A549 ARE-Fluc cells, CellTiter-Fluor viability, 18-24 h. 390,000 compounds, 0.16% hits. Potency, µM (highest dose often 46 µM), for inactives: at the highest dose activity change, negative = cytotoxicity, actives largely listed as inhibitors; also: % is scaled to controls: 0 for no effect and ±100 for the full control effect
#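 A549 ARE_Fluc cells in 5% FBS OPTI-MEM were exposed to compounds in concentration-response for 18-24 h at 37 deg C. Viability was read by CellTiter-Fluor fluorescence (Ex 405/Em 525) after 30 min, before the luciferase read.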
# Nrf2 block – Nrf2 qHTS screen for inhibitors; A549 ARE-Fluc reporter, luciferase luminescence, 18-24 h; Potency, µM (doses to about 46 µM), for the others: at the highest dose activity change, negative = inhibition, actives largely listed as inhibitors; 360,000 compounds, 2.1% hits; AID 504444, 2011; also: % is scaled to controls: 0 for no effect and ±100 for the full control effect; nearly all actives have a fitted effect of over 60% in size
#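 Nrf2 function is reported as luminescence of an ARE-controlled luciferase in A549 cells. Compounds were tested at several concentrations, and a CellTiter-Fluor read on the same wells flagged cytotoxicity.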
# IDH1 R132H inh – qHTS for Inhibitors of mutant isocitrate dehydrogenase 1 (IDH1): qHTS; Isocitrate dehydrogenase [NADP] cytoplasmic (Homo sapiens), O75874; IDH1-R132H enzyme, NADPH consumption, diaphorase/resazurin fluorescence; AID 602179, 2012; 390,000 compounds, 0.093% hits; Potency, µM (top dose mostly 76.6 µM), inactives show top-dose activity change, negative = inhibition, most hits filed as inhibitors; also: % is scaled to controls: 0 for no effect and ±100 for the full control effect; nearly all actives have a fitted effect of over 65% in size
# Target sequence (O75874 whole entry R132H, stated change not applied): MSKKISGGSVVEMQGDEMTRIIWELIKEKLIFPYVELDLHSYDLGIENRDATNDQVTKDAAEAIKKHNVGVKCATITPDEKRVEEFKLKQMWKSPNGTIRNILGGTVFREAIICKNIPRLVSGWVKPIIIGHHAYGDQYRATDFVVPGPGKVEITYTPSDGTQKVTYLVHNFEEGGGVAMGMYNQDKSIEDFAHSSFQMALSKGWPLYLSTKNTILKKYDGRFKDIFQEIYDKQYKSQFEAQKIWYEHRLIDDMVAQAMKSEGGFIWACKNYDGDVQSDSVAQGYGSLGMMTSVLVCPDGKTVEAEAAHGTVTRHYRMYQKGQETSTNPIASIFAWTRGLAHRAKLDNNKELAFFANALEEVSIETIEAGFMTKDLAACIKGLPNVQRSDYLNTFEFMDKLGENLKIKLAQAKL
#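 IDH1-R132H (0.5 ug/mL) preincubated 30 min with compound, then NADPH (0.016 mM) and alpha-KG (2 mM) added; 80 min at RT, pH 7.5. Remaining NADPH coupled via diaphorase/resazurin to fluorescence (540/590 nm); concentration-response curves normalized to no-enzyme control.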
# Nrf2 ARE act – qHTS of Nrf2 Activators; AREc32 ARE-luciferase reporter (MCF7-derived line), luminescence, 24 h; Potency, µM (highest dose often 46.1 µM), inactives show top-dose activation, usual class: activators; 410,000 compounds, 0.31% hits; AID 624171, 2012; also: % of control where 0% means no effect; nearly all actives have a fitted effect of over 65% in size
#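 ARE-driven firefly luciferase activity in AREc32 cells measured after a 24 hr compound exposure at 37 deg C, using Steady-Glo reagent and a 30 min room-temperature hold.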
# * marks the source's active call; other numbers are inactive results; ? = inconclusive; . = not tested or not shown. Compounds with a hit are over-represented: about 3.8% of the library has one in this group of screens. Calls follow the shape of the dose curve; as a rule, active = well fitted curve in the direction sought with a large enough effect; inconclusive = small, poorly fitted or top-dose-only effect, or another doubt; inactive = no such curve, though single readings can be large; an effect the other way counts as inactive or inconclusive. Potency is read from the fitted curve at half-maximal effect.
SMILES,ELG1 repair inh,A549 tox,Nrf2 block,IDH1 R132H inh,Nrf2 ARE act
CC1CC(C)(O)CC(C(O)CC2CC(=O)NC(=O)C2)C1=O (stereo unspecified),.,?,0.581µM*,-0.3%,-0.4%
CC=CC(C)=CC(C)C(=O)CC(O)CC1CC(=O)NC(=O)C1 (stereo unspecified),.,.,.,10.3%,-2.4%
COc1cc(/C=C/c2nc3ccccc3c(=O)n2-c2ccc(O)cc2)ccc1O,16.4µM*,-12.0%,-9.8%,-20.7%,31.6%
COC(=O)C1=C(c2cccc(OCc3ccccc3)c2)C[C@@H]2CC[C@H]1N2C(=O)NCc1ccccc1OC,-20.1%,?,20.6µM*,2.8%,3.0%
COC(=O)C1=C(c2ccc(-c3ccccc3)c(F)c2)C[C@@H]2CC[C@H]1N2C(=O)N1CCc2cc(OC)c(OC)cc2C1,?,-14.4%,16.4µM*,4.9%,3.1%
Cc1ccc2c(Cl)cc(Cl)c(O)c2n1,.,1.3%,-10.8%,0.0%,?
COC(=O)C1=C(c2ccc(OCc3ccccc3)cc2)C[C@@H]2CC[C@H]1N2C(=O)NCc1ccc(OC)cc1,.,.,.,-4.0%,2.4%
CCCCOc1ccc(Cn2c(=O)oc3ccccc32)cc1,-0.9%,13.7%,?,7.4%,-1.4%
COc1ccc(-c2nnc3sc(C4CCCCC4)nn23)cc1OC,18.4µM*,-10.0%,?,-0.7%,0.5%
COc1ccc(S(=O)(=O)Nc2cc([N+](=O)[O-])ccc2OC)cc1,?,-14.1%,-7.2%,2.9%,0.5%
CC(=O)O[C@H]1[C@H]2O[C@]23[C@@H]2CC[C@]4(O)C[C@@H](O)CC[C@]4(C)C2CC[C@]3(C)[C@H]1c1ccc(=O)oc1 (stereo partly specified),?,?,0.058µM*,-8.9%,-4.8%
CCN(CC)c1ccc(C=C2C(=O)NC(=S)NC2=O)cc1,14.5%,-6.0%,?,-7.0%,3.4%
COC(=O)C1=C(c2ccc(-c3ccccc3)c(F)c2)C[C@@H]2CC[C@H]1N2C(=O)N1CCC(C)CC1,?,-7.2%,16.4µM*,2.4%,0.5%
Cn1c(=O)n(C)c2cc(CNCCc3ccc(F)cc3)ccc21,.,-9.0%,-28.1%,-9.5%,0.3%
COC(=O)C1=C(c2ccc(-c3ccccc3)c(F)c2)C[C@@H]2CC[C@H]1N2C(=O)N1CCCC1,-15.5%,-1.3%,20.6µM*,-9.6%,0.6%
COc1ccc(-n2c(/C=C/c3ccc(O)c(O)c3)nc3ccccc3c2=O)cc1,18.3µM*,-8.4%,-28.5%,3.1%,0.7%
COC(=O)C1=C(c2cccc(OCc3ccccc3)c2)C[C@@H]2CC[C@H]1N2C(=O)NCc1ccc(Cl)cc1,-21.6%,-13.1%,23.1µM*,-12.1%,-1.1%
Cc1ccc(C)c(N2CCN(c3ncnc4onc(C)c34)CC2)c1,.,-17.2%,13µM*,4.8%,-1.2%
COC(=O)C1=C(c2ccc(-c3ccccc3)c(F)c2)C[C@@H]2CC[C@H]1N2C(=O)N1CCCCC1,-0.4%,-20.8%,?,5.7%,3.8%
CC1=Nc2ccccc2/C1=C/c1c(O)[nH]c(=O)[nH]c1=O,8.1%,-11.2%,-25.8%,0.8%,4.3%
COC(=O)C1=C(c2cccc(OCc3ccccc3)c2)C[C@@H]2CC[C@H]1N2C(=O)NCc1ccccc1,-28.0%,-8.1%,?,-14.1%,3.5%
COC(=O)C1=C(c2ccc(OCc3ccccc3)cc2)C[C@@H]2CC[C@H]1N2C(=O)NCc1cccc(OC)c1,?,-12.0%,23.1µM*,0.0%,-0.5%
Cc1ccc(CNC(=O)CCCn2c(=O)c3sccc3n(CC(=O)Nc3c(C)cccc3C)c2=O)cc1,.,-2.6%,-19.9%,-5.0%,3.6%

# Screening data as filed in PubChem BioAssay.
